Screens deposited in PubChem BioAssay by National Center for Advancing Translational Sciences (NCATS).
Rows were chosen to be rich in hits. Some 11% of all compounds tested hit in one or more screens of this group.
MCF10A rereplic: inducers of DNA re-replication in MCF 10A breast cells; MCF 10A DNA re-replication, Hoechst nuclear intensity, 48 h; Potency, µM (series often up to 46.1 µM), usual class: activators; AID 624296; 350,000 compounds, 2.9% hits; also: nearly all actives have a fitted effect of over 50% in size
RORg inh: blocks mouse ROR gamma transcriptional activity | Drosophila S2 Gal4-RORgamma UAS-luciferase reporter, 20 h | Potency, µM (top dose mostly 53.6 µM), most hits filed as inhibitors | 310,000 compounds, 5.4% hits | AID 2551; also: nearly all actives have a fitted effect of over 60% in size
Target sequence (P51450 whole entry, looked up, the tested form may be a part): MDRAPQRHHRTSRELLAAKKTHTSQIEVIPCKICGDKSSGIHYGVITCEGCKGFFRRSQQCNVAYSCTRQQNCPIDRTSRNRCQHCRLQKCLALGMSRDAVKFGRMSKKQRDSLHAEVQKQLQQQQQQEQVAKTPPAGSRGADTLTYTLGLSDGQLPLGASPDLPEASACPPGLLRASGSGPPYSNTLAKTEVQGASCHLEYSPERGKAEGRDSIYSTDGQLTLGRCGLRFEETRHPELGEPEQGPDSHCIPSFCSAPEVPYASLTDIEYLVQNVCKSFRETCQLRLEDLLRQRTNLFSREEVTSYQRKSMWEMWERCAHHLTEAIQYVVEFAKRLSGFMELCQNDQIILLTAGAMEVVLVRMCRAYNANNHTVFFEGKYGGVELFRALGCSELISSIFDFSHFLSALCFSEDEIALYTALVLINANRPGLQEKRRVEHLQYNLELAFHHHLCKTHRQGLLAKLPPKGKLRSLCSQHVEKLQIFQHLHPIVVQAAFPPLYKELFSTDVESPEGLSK
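Schneider cells (Drosophila), stable Gal4 DBD–ROR gamma + UAS-luc; 1 hr cmpd preincubation; Cu2+ induction 700 uM final; 20 hr ambient; luminescence.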
Gal4-VP16 FLuc: counter-screen for ROR gamma inhibitors: Gal4-VP16 reporter. Drosophila S2 Gal4-VP16 UAS-luciferase, luminescence, 20 h. Potency, µM (doses to about 53.6 µM), hits mostly inhibitors. 310,000 compounds, 3.5% hits. AID 2546;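 also: Gal4-VP16 expression switched on by copper sulfate through the metallothionein promoter; nearly all actives have a fitted effect of over 50% in size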
SW480 rerep: induces DNA re-replication in SW480 colon adenocarcinoma cells | SW480 DNA re-replication, Hoechst DNA content imaging, 48 h | Potency, µM (doses to about 46.1 µM), actives largely listed as activators | 340,000 compounds, 1.8% hits | AID 624297; also: nearly all actives have a fitted effect of over 55% in size
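250 cells/well; 23 nL cpd via pin tool; 48 hr, 37 C, 5% CO2; Hoechst 40 min; imager read of total nuclear intensity, ex 405/em 500-530 nm.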
IL-1B inflam inh: inhibitors of inflammasome signaling (IL-1 beta secretion). activity change, % at 57.5 µM. THP-1 LPS/ATP IL-1B secretion, AlphaLISA, 16 h; stronger effect = lower value. AID 743279. 360,000 compounds, 4.7% hits; in the data active = activity change below about -50%; inconclusive = mostly about -30% to -49%
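Secreted IL-1B measured by AlphaLISA bead assay after 16 h compound exposure of THP-1 cells; compounds (final up to 57.5 uM) added 1 h before LPS (250 ng/mL) and ATP (1.25 mM) stimulation; lower signal means less secretion.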
Each line names hits and unclear results; the compound was inactive in the other large screens. Unless noted, calls follow the shape of the dose curve; as a rule, active = well fitted curve in the direction sought with a large enough effect; inconclusive = small, poorly fitted or top-dose-only effect, or another doubt; inactive = no such curve, though single readings can be large; an effect the other way counts as inactive or inconclusive.

CCC(C(=O)Nc1ccccc1F)n1nc(C)c2c(C)n(-c3ccccc3)nc2c1=O (stereo unspecified)	SW480 rerep 29.1µM
CCNc1ncc2nc(-c3cn(C)c4ccccc34)c(=O)n(C[C@H]3CCCO3)c2n1	none (no result: MCF10A rereplic, SW480 rerep, IL-1B inflam inh)
CCOc1ccc(S(=O)(=O)NC(C)(C)C)cc1-c1nc2c(C(C)(C)C)nn(C)c2c(=O)[nH]1	IL-1B inflam inh -98
O=C(CNC(=O)c1ccccc1)NCCc1ccc(O)c(O)c1	none (no result: MCF10A rereplic, SW480 rerep, IL-1B inflam inh)
CC(C)c1ccc(OCC(O)CNC(C)c2ccccc2)cc1 (stereo unspecified)	RORg inh inconclusive, IL-1B inflam inh -85
Nc1ccc(C(=O)N/N=C/c2cn(Cc3ccccc3F)c3ccccc23)cc1	RORg inh 14µM, Gal4-VP16 FLuc inconclusive, IL-1B inflam inh -67
O=C(Nc1ccncc1)c1cc(C2CCCCN2C(=O)CCCc2ccccc2)on1 (stereo unspecified)	none (no result: MCF10A rereplic, RORg inh, Gal4-VP16 FLuc, SW480 rerep)
CC(C)(C)c1ccc(C(=O)CCCSC2=C(C#N)C(c3ccco3)C3=C(CCCC3=O)N2)cc1 (stereo unspecified)	MCF10A rereplic inconclusive, SW480 rerep inconclusive
Cc1nc(SCC(=O)Nc2ccc(F)cc2)c(C#N)c(C)c1CC(=O)c1ccc(Br)cc1	MCF10A rereplic 16.4µM, Gal4-VP16 FLuc inconclusive, SW480 rerep inconclusive
C[C@@]12C=CC(=O)C=C1CC[C@H]1[C@H]3CC[C@](O)(C(=O)CO)[C@]3(C)CC(=O)[C@@H]12	none (no result: MCF10A rereplic, SW480 rerep, IL-1B inflam inh)
Cc1cccc(C)c1NC(=O)CN(C)S(=O)(=O)c1ccc(-c2ccc(=O)[nH]n2)s1	MCF10A rereplic inconclusive
COc1ccc(OCc2n[nH]c(=S)n2-c2ccc(C)cc2)cc1	RORg inh 2.24µM, Gal4-VP16 FLuc inconclusive
COc1ccc(CCNc2nc3ccccc3n3nnnc23)cc1OC	none
Cc1cc(NC2=CC(=O)C(=O)c3ccccc32)no1	MCF10A rereplic 13µM, SW480 rerep inconclusive, IL-1B inflam inh -100.7 (no result: RORg inh, Gal4-VP16 FLuc)
Oc1ccc2ccccc2c1N=Nc1ccccc1F	SW480 rerep inconclusive
CC(N)c1csc(Nc2ncccn2)n1 (stereo unspecified)	none (no result: MCF10A rereplic, RORg inh, Gal4-VP16 FLuc, SW480 rerep)
COc1ccccc1C1CCN(C(=O)c2ccc(C(C)(C)C)cc2)CC1	MCF10A rereplic inconclusive, Gal4-VP16 FLuc inconclusive, IL-1B inflam inh -92
CCN1c2ccccc2-c2nc3ccccc3n2C1c1ccccn1 (stereo unspecified)	RORg inh 8.91µM
CNC(=O)c1[nH]cnc1C(=O)Nc1cccc(OC)c1	MCF10A rereplic inconclusive, RORg inh 7.08µM, Gal4-VP16 FLuc 14.1µM
CC(=O)c1sc(NC(=O)CN2C(=O)C3CCCCC3C2=O)nc1-c1ccccc1 (stereo unspecified)	none (no result: RORg inh, Gal4-VP16 FLuc)
S=c1[nH]nc(CCc2nc3ccccc3[nH]2)n1-c1ccccc1	none
CCOc1cccc(/C=N/NC(=O)c2cc(-c3cccn3C)n[nH]2)c1O	MCF10A rereplic inconclusive, RORg inh 2.8µM, Gal4-VP16 FLuc 5µM, SW480 rerep inconclusive
COc1cccc(Cn2c(=O)c(-c3cccs3)nc3cnc(OC)nc32)c1	none (no result: MCF10A rereplic, SW480 rerep, IL-1B inflam inh)
CCOC(=O)c1cccc(NC(=O)CSc2nncn2-c2ccccn2)c1	none
COc1ccc(-c2csc(NC(C)c3nc4cc(Cl)c(N5CCCCC5)cc4n3CCCO)n2)cc1 (stereo unspecified)	MCF10A rereplic inconclusive, SW480 rerep 0.15µM, IL-1B inflam inh inconclusive (no result: RORg inh, Gal4-VP16 FLuc)
CN(C)c1ncc2nc(-c3ccc(Cl)cc3)c(=O)n(CCC#N)c2n1	none (no result: MCF10A rereplic, SW480 rerep, IL-1B inflam inh)
Cc1cccc(NC(=S)NNC(=O)c2ccc(O)cc2O)c1C	RORg inh 7.94µM, Gal4-VP16 FLuc 20µM
COc1ccccc1CNc1cc(C)ccc1C	none
O=C(COc1c(Br)cc(Br)c2cccnc12)N1CCc2ccccc2C1	MCF10A rereplic inconclusive, RORg inh 5.62µM, Gal4-VP16 FLuc 7.94µM
COc1ncc2nc(-c3ccc(F)cc3)c(=O)n(CCC#N)c2n1	none (no result: MCF10A rereplic, SW480 rerep, IL-1B inflam inh)
CN(C)S(=O)(=O)Nc1ccc(Br)cc1F	none
N#CC1=C(N)C(C#N)(C#N)[C@H](c2c(F)cccc2F)[C@H]2CC3(CC=C12)OCCO3	MCF10A rereplic 4.11µM, SW480 rerep 3.26µM
COc1ccc(C(C)(O)c2nc(-c3ccc4ccccc4c3)cs2)cc1 (stereo unspecified)	none (no result: MCF10A rereplic, RORg inh, Gal4-VP16 FLuc, SW480 rerep)
O=C(CSc1ncnc2c1cnn2-c1ccc(Cl)cc1)NCc1ccc2c(c1)OCO2	none
O=C(NCC1CCN(Cc2ccccc2)CC1)[C@H]1O[C@@H](n2ccc(=O)[nH]c2=O)[C@H](O)[C@@H]1O	none (no result: MCF10A rereplic, RORg inh, Gal4-VP16 FLuc, SW480 rerep)
COc1ccc(CC(C#N)(CO)c2nc3ccccc3[nH]2)cc1 (stereo unspecified)	SW480 rerep 21µM
Cc1cccc(NC(=O)CN(C)C(=O)/C=C/c2ccccc2)c1C	none (no result: RORg inh, Gal4-VP16 FLuc)
CCOc1ccc2cc(C(=O)NCc3ccccc3)c(=N)oc2c1	MCF10A rereplic inconclusive, IL-1B inflam inh -77
CCCCC/C=C\C/C=C\C[C@H](O)/C=C/C=C\CCCC(=O)O	none (no result: MCF10A rereplic, SW480 rerep, IL-1B inflam inh)
CCOc1cccc(C(=O)NC(=S)Nc2ccc(N3CCN(CC)CC3)cc2)c1	RORg inh 11.2µM, Gal4-VP16 FLuc inconclusive, IL-1B inflam inh inconclusive
O=C(c1cccn2c(=O)c3ccccc3nc12)N1CCN(Cc2ccc3c(c2)OCO3)CC1	none
O=P(c1ccccc1)(c1ccccc1)c1cc(Br)cc(Br)c1OCCO	IL-1B inflam inh -56
CCOC(=O)c1ccc(NC(=S)NCCc2ccccc2)cc1	MCF10A rereplic inconclusive, RORg inh 8.91µM, Gal4-VP16 FLuc inconclusive
CS(=O)(=O)Nc1cccc(NC(=O)c2ccc(-n3ccnc3)c3ccoc23)c1	none (no result: MCF10A rereplic, RORg inh, Gal4-VP16 FLuc, SW480 rerep)
O=C(c1ccoc1)N1CCC2(CC1)Oc1ccc(F)cc1C(=O)C21CC(c2ccc(Cl)cc2)=NO1 (stereo unspecified)	IL-1B inflam inh -56
CCOC(=O)N/N=C(\C)c1ccc(C)c([N+](=O)[O-])c1	none
CCCCCc1c(-c2ccc(Cl)cc2)ncn1CCc1ccccc1OC	IL-1B inflam inh -63 (no result: MCF10A rereplic, RORg inh, Gal4-VP16 FLuc, SW480 rerep)
O=C1Nc2ccccc2/C1=N\N=C\c1ccc(O)c(O)c1	Gal4-VP16 FLuc inconclusive, IL-1B inflam inh -70.9
CN(C)CCCNc1cc(-c2ccccc2)nc2cc(-c3cccc(F)c3)nn12	MCF10A rereplic 20.6µM, RORg inh inconclusive, Gal4-VP16 FLuc inconclusive, SW480 rerep inconclusive, IL-1B inflam inh -88.0
CC(C)(C)c1cc(C(C)(C)C)cc(S(=O)(=O)CCc2ccccn2)c1	RORg inh 11µM
O=C(NCCCNC(=O)c1ccc(Cl)cc1Cl)c1ccco1	none
CC[C@@H]1C(c2ccc(F)cc2)=NN(c2ccccc2)[C@H]1C(=O)N1CCOC1=O	MCF10A rereplic inconclusive
CC/C=C\C/C=C\C/C=C\C/C=C\C/C=C\C/C=C\CCC(=O)NCCO	none (no result: MCF10A rereplic, SW480 rerep, IL-1B inflam inh)
CC1CCCCc2nc3c(c(=O)n21)CCCC3 (stereo unspecified)	none (no result: MCF10A rereplic, RORg inh, Gal4-VP16 FLuc, SW480 rerep)
